The supplement of paper PMC6897291

Test system: RIVA
Test: growth inhibition by drug plus 177Lu-lilotomab satetraxetan (1 - RLU/untreated control) (fraction); higher = stronger inhibition
Conditions: 177Lu-lilotomab satetraxetan 0.5 ug/ml
Description: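 RIVA (RI-1) ABC-DLBCL cells were pretreated or not for 18 h with 0.5 ug/ml 177Lu-lilotomab satetraxetan (600 MBq/mg), washed and seeded (3000 cells/well) on 384-well plates pre-printed with the Selleck Cambridge Cancer Compound library. Viability was read by RealTime-Glo luminescence on days 3-6 after seeding. Effect = 1 - RLU/mean RLU of the 48 untreated no-drug control wells per plate; Bliss score = (M-E)/(1-Fa).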

SMILES	growth inhibition by drug plus 177Lu-lilotomab satetraxetan (10 nM, time (day): 3)	growth inhibition by drug plus 177Lu-lilotomab satetraxetan (10 nM, time (day): 4)	growth inhibition by drug plus 177Lu-lilotomab satetraxetan (10 nM, time (day): 5)	growth inhibition by drug plus 177Lu-lilotomab satetraxetan (10 nM, time (day): 6)	growth inhibition by drug plus 177Lu-lilotomab satetraxetan (100 nM, time (day): 3)	growth inhibition by drug plus 177Lu-lilotomab satetraxetan (100 nM, time (day): 4)	growth inhibition by drug plus 177Lu-lilotomab satetraxetan (100 nM, time (day): 5)	growth inhibition by drug plus 177Lu-lilotomab satetraxetan (100 nM, time (day): 6)
Cc1ccc(S(=O)(=O)C=CC#N)cc1	0.414	0.5	0.522	0.534	0.401	0.472	0.47	0.452
Cc1[nH]c2ccccc2c1CCNCc1ccc(/C=C/C(=O)NO)cc1 [Panobinostat]	0.93	0.93	0.939	0.944	0.987	0.988	0.988	0.987
CCC(C)(C)C(=O)O[C@H]1C[C@@H](C)C=C2C=C[C@H](C)[C@H](CC[C@@H]3C[C@@H](O)CC(=O)O3)[C@H]21 [Simvastatin (Zocor)]	0.493	0.554	0.575	0.582	0.469	0.494	0.501	0.48
COc1c(C)cnc(Cn2cnc3c(Cl)nc(N)nc32)c1C	0.511	0.587	0.6	0.607	0.471	0.569	0.584	0.597
Cc1ccc(F)c(NC(=O)Nc2ccc(-c3cccc4[nH]nc(N)c34)cc2)c1 [Linifanib (ABT-869)]	0.454	0.546	0.574	0.585	0.515	0.54	0.546	0.517
